# In PubChem BioAssay (NCATS):
# Records with an inconclusive call do not appear. A call without a number means that no potency is given here. Values without a mark were called inactive. Active and inactive are the calls of the source. Calls follow the shape of the full dose curve.
# Experiments:
# [1] = Primary qHTS for Huh7 cytotoxicity: counterscreen for inhibitors of MERS-S pseudotyped particle cell entry (AID 1479147)
# [2] = Primary qHTS for inhibitors of MERS-S pseudo-typed particle cell entry (AID 1479149); also: nearly all actives have a fitted effect of over 60% in size; also: potency is read from the fitted curve at half-maximal effect
# [3] = Primary qHTS for Vero E6 cytotoxicity: counterscreen for inhibitors of SARS-S pseudo-typed particle cell entry (AID 1479150)
# [4] = Confirmatory qHTS for VERO E6 Cytotoxicity Assay: Counterscreen for SARS-CoV-2 CPE Assay (AID 1508605); also: nearly all actives have a fitted effect of over 60% in size; also: potency is read from the fitted curve at half-maximal effect
# [5] = Confirmatory qHTS for activators (rescue) of SARS-CoV-2 Cytopathic Effect (CPE) (AID 1508606); conditions: Vero E6 SARS-CoV-2 CPE rescue, viability luminescence; also: potency is read from the fitted curve at half-maximal effect; nearly all actives have a fitted effect of over 70% in size
structure (smiles),measurement,setting,value
CC[C@H](C)C(=O)O[C@H]1C[C@H](O)C=C2C=C[C@H](C)[C@H](CC[C@@H](O)C[C@@H](O)CC(=O)O)[C@H]21,Potency,[1],inactive
same,Potency,[2],inactive
same,Potency,[3],inactive
O=C(OCC1(COC(=O)c2cccnc2)CCCC(COC(=O)c2cccnc2)(COC(=O)c2cccnc2)C1O)c1cccnc1,Potency,[1],inactive
same,Potency,[2],inactive
same,Potency,[3],inactive
O=C(NC(Cc1cc(=O)[nH]c2ccccc12)C(=O)O)c1ccc(Cl)cc1 (stereo not given),Potency,[1],inactive
same,Potency,[2],inactive
same,Potency,[3],inactive
N#CSCC(=O)O,Potency,[1],inactive
same,Potency,[2],inactive
same,Potency,[3],inactive
CCCNC(C)C(=O)Nc1c(C)csc1C(=O)OC (stereo not given),Potency,[1],inactive
same,Potency,[2],inactive
same,Potency,[3],inactive
CCCCC(CC)CN1CN(CC(CC)CCCC)CC(C)(N)C1 (stereo not given),Potency,[1],inactive
same,Potency,[2],inactive
same,Potency,[3],inactive
CC(=O)[C@H]1CC[C@H]2[C@@H]3C[C@H](C)C4=CC(=O)CC[C@]4(C)[C@H]3[C@@H](O)C[C@]12C,Potency,[1],inactive
same,Potency,[2],inactive
same,Potency,[3],inactive
CCN1C(=O)NC(c2ccccc2)C1=O (stereo not given),Potency,[1],inactive
same,Potency,[2],inactive
same,Potency,[3],inactive
C[C@H]1O[C@@H](n2cc(F)c(=O)[nH]c2=O)[C@H](O)[C@@H]1O,Potency,[1],inactive
same,Potency,[2],inactive
same,Potency,[3],inactive
CC1(C)S[C@@H]2[C@H](NC(=O)C(c3ccccc3)S(=O)(=O)O)C(=O)N2[C@H]1C(=O)O (stereo not given in full),Potency,[1],inactive
same,Potency,[2],inactive
same,Potency,[3],inactive
c1ccc2c(c1)CCCC2C1=NCCN1 (stereo not given),Potency,[1],inactive
same,Potency,[2],inactive
same,Potency,[3],inactive
C/C=C1\[C@H]2C=C(C)C[C@]1(N)c1ccc(=O)[nH]c1C2,Potency,[1],inactive
same,Potency,[2],inactive
same,Potency,[3],inactive
CC(CCc1ccc(O)cc1)NCCc1ccc(O)c(O)c1 (stereo not given),Potency,[1],inactive
same,Potency,[2],inactive
same,Potency,[3],inactive
Nc1nc(N)nc(-c2cc(Cl)ccc2Cl)n1,Potency,[1],inactive
same,Potency,[2],inactive
same,Potency,[3],inactive
CO/N=C(/C(=O)N[C@@H]1C(=O)N2C(C(=O)[O-])=C(C[n+]3ccn4ncccc43)CS[C@H]12)c1nsc(N)n1,Potency,[1],inactive
same,Potency,[2],inactive
same,Potency,[3],inactive
COc1ccc(C(=O)NCc2ccc(OCCN(C)C)cc2)cc1OC,Potency,[1],inactive
same,Potency,[2],inactive
same,Potency,[3],inactive
NCc1ccc(S(N)(=O)=O)cc1,Potency,[1],inactive
same,Potency,[2],inactive
same,Potency,[3],inactive
NC1CCN(c2nc3c(cc2F)c(=O)c(C(=O)O)cn3-c2ccc(F)cc2F)C1 (stereo not given),Potency,[1],inactive
same,Potency,[2],inactive
same,Potency,[3],inactive
NCCCNCCSP(=O)(O)O,outcome,[1],inactive [at 11.4 µM]
same,outcome,[2],inactive [at 11.4 µM]
same,"activity change, negative = cytotoxicity",[3],2.55% [at 11.4 µM]
O=C(NCCO[N+](=O)[O-])c1cccnc1,Potency,[1],inactive
same,Potency,[2],inactive
same,Potency,[3],inactive
CC(C)(C)NCC(O)c1cc(O)cc(O)c1 (stereo not given),Potency,[1],inactive
same,Potency,[2],inactive
same,Potency,[3],inactive
CCCCCN(CCCOC)C(=O)C(CCC(=O)O)NC(=O)c1ccc(Cl)c(Cl)c1 (stereo not given),Potency,[1],inactive
same,Potency,[2],inactive
same,Potency,[3],inactive
CNC[C@H](O)c1cccc(O)c1,Potency,[1],inactive
same,Potency,[2],inactive
same,Potency,[3],inactive
CN1C(C(=O)Nc2ccccn2)=C(O)c2sccc2S1(=O)=O,Potency,[1],inactive
same,Potency,[2],inactive
same,Potency,[3],inactive
CCCOC(=O)c1ccccc1,Potency,[1],inactive
same,Potency,[2],inactive
same,Potency,[3],inactive
CC(=O)OC(C)OC(=O)C(C)c1ccc(-c2ccccc2)c(F)c1 (stereo not given),Potency,[1],inactive
same,Potency,[2],inactive
same,Potency,[3],inactive
CN(C)C(=O)Oc1ccc[n+](C)c1,Potency,[1],inactive
same,Potency,[2],inactive
same,Potency,[3],inactive
C=CCN1CCc2nc(N)sc2CC1,Potency,[1],inactive
same,Potency,[2],inactive
same,Potency,[3],inactive
Clc1cccc(Cl)c1NC1=NCCN1,Potency,[1],inactive
same,Potency,[2],inactive
same,Potency,[3],inactive
CCOCCn1c(C2CCN(CCc3ccc(C(C)(C)C(=O)O)cc3)CC2)nc2ccccc21,Potency,[1],inactive
same,Potency,[2],inactive
same,Potency,[3],inactive
O=C(OOC(=O)c1ccccc1)c1ccccc1,Potency,[1],inactive
same,Potency,[2],inactive
same,Potency,[3],inactive
CCOc1ccc(NS(=O)(=O)c2ccc(N)cc2)nn1,Potency,[1],inactive
same,Potency,[2],inactive
same,Potency,[3],inactive
NC[C@H]1O[C@H](O[C@H]2[C@H](O)[C@@H](O[C@H]3O[C@H](CO)[C@@H](O)[C@H](N)[C@H]3O)[C@H](N)C[C@@H]2N)[C@H](O)[C@@H](O)[C@@H]1O,outcome,[1],inactive [at 5.34 µM]
same,outcome,[2],inactive [at 5.34 µM]
same,outcome,[3],inactive [at 5.34 µM]
CCOC(=O)C1=C[C@@H](OC(CC)CC)[C@H](NC(C)=O)[C@@H](N)C1,Potency,[1],inactive
same,Potency,[2],inactive
same,Potency,[3],inactive
COC(=O)c1ccc(O)cc1,Potency,[1],inactive
same,Potency,[2],inactive
same,Potency,[3],inactive
CCS(=O)(=O)CCn1c([N+](=O)[O-])cnc1C,Potency,[1],inactive
same,Potency,[2],inactive
same,Potency,[3],inactive
CC(N=C(NC#N)Nc1ccncc1)C(C)(C)C (stereo not given),Potency,[1],inactive
same,Potency,[2],inactive
same,Potency,[3],inactive
OCc1ccc(Cl)cc1Cl,Potency,[1],inactive
same,Potency,[2],inactive
same,Potency,[3],inactive
CC(C)CN(C[C@@H](OP(=O)(O)O)[C@H](Cc1ccccc1)NC(=O)O[C@H]1CCOC1)S(=O)(=O)c1ccc(N)cc1,Potency,[1],inactive
same,Potency,[2],inactive
same,Potency,[3],inactive
CCc1oc2ccccc2c1C(=O)c1cc(I)c(O)c(I)c1,Potency,[1],inactive
same,Potency,[2],inactive
same,Potency,[3],inactive
CC12CCC(CC1)C(C)(C)O2,Potency,[1],inactive
same,Potency,[2],inactive
same,Potency,[3],inactive
CC(=O)Nc1ccc(S(=O)(=O)Nc2cc(C)on2)cc1,Potency,[1],inactive
same,Potency,[2],inactive
same,Potency,[3],inactive
O=C(/C=C/c1ccccc1)OCc1ccccc1,Potency,[1],inactive
same,Potency,[2],inactive
same,Potency,[3],inactive
CCN1CC(CCN2CCOCC2)C(c2ccccc2)(c2ccccc2)C1=O (stereo not given),Potency,[1],inactive
same,Potency,[2],inactive
same,Potency,[3],inactive
CCCCC[C@H](O)/C=C/[C@@H]1[C@H]2C/C(=C/CCCC(=O)O)O[C@H]2C[C@H]1O,Potency,[1],inactive
same,Potency,[2],inactive
same,Potency,[3],inactive
NCCCC[C@H](N[C@@H](CCc1ccccc1)C(=O)O)C(=O)N1CCC[C@H]1C(=O)O,Potency,[1],inactive
same,Potency,[2],inactive
same,Potency,[3],inactive
CC(C)(C)NC[C@H](O)COc1cccc2c1CCCC2=O,Potency,[1],inactive
same,Potency,[2],inactive
same,Potency,[3],inactive
COc1ccc(C(=O)c2ccccc2O)c(O)c1,Potency,[1],inactive
same,Potency,[2],inactive
same,Potency,[3],inactive
CCCCC(CC)CNC(=O)CC(C)OC(=O)CCC(=O)O (stereo not given),Potency,[1],inactive
same,Potency,[2],inactive
same,Potency,[3],inactive
CN1CCN2c3ncccc3Cc3ccccc3C2C1 (stereo not given),Potency,[1],inactive
same,Potency,[2],inactive
same,Potency,[3],inactive
CCCCCCCCCCCC(=O)[O][Sn]([CH2]CCC)([CH2]CCC)[O]C(=O)CCCCCCCCCCC,Potency,[1],inactive
same,Potency,[2],inactive
same,Potency,[3],inactive
Cc1cc2nc3c(=O)[nH]c(=O)nc-3n(C[C@H](O)[C@H](O)[C@H](O)CO)c2cc1C,Potency,[1],inactive
same,Potency,[2],inactive
same,Potency,[3],inactive
CCn1cc(C(=O)O)c(=O)c2cnc(N3CCNCC3)nc21,Potency,[1],inactive
same,Potency,[2],inactive
same,Potency,[3],inactive
COc1ccc2c(c1)c(CC(=O)OC/C=C(\C)CC/C=C(\C)CCC=C(C)C)c(C)n2C(=O)c1ccc(Cl)cc1,Potency,[1],inactive
same,Potency,[2],inactive
same,Potency,[3],inactive
Cc1c(C(=O)O)c(O)cc2c1C(=O)c1c(O)c([C@@H]3O[C@H](CO)[C@@H](O)[C@H](O)[C@H]3O)c(O)c(O)c1C2=O,Potency,[1],inactive
same,Potency,[2],inactive
same,Potency,[3],inactive
Cc1cc(O)cc2c1O[C@](C)(CCC[C@H](C)CCC[C@H](C)CCCC(C)C)CC2,Potency,[1],inactive
same,Potency,[2],inactive
same,Potency,[3],inactive
Cc1ccc(C(=O)C(C)CN2CCCCC2)cc1 (stereo not given),Potency,[1],inactive
same,Potency,[2],inactive
same,Potency,[3],inactive
O=C(O)CN(CCN(CC(=O)O)CC(=O)O)CCN(CC(=O)O)CC(=O)O,Potency,[1],inactive
same,Potency,[2],inactive
same,Potency,[3],inactive
CCCCCCCCCCOc1cc2c(=O)c(C(=O)OCC)c[nH]c2cc1OCC,outcome,[1],inactive [at 5.34 µM]
same,outcome,[2],inactive [at 5.34 µM]
same,"activity change, negative = cytotoxicity",[3],1.57% [at 5.34 µM]
NC(CO)(CO)CO,Potency,[1],inactive
same,Potency,[2],inactive
same,Potency,[3],inactive
Cc1ccc(-c2ncc(Cl)cc2-c2ccc(S(C)(=O)=O)cc2)cn1,Potency,[1],inactive
same,Potency,[2],inactive
same,Potency,[3],inactive
O=c1c(-c2ccc(O)cc2)coc2cc(O)cc(O)c12,Potency,[1],inactive
same,Potency,[2],inactive
same,Potency,[3],inactive
COc1cc(C)c(Cc2cnc(N)nc2N)cc1OC,Potency,[1],inactive
same,Potency,[3],inactive
CN1CCN(CCC=C2c3ccccc3Sc3ccc(S(=O)(=O)N(C)C)cc32)CC1,Potency,[2],inactive
same,Potency,[4],11.2 µM (active)
CNCCCC12CCC(c3ccccc31)c1ccccc12,Potency,[1],inactive
same,Potency,[3],inactive
same,Potency,[4],inactive
O=c1[nH]c(=O)n([C@H]2C[C@H](O)[C@@H](CO)O2)cc1Br,Potency,[1],inactive
same,Potency,[3],inactive
C[n+]1c2cc(N)ccc2cc2ccc(N)cc21 (tested in a mixture with another compound),Potency,[2],7.94 µM (active)
CC(=O)OCC(=O)[C@H]1CC[C@H]2[C@@H]3CCC4=CC(=O)CC[C@]4(C)[C@H]3CC[C@]12C,Potency,[1],inactive
same,Potency,[3],inactive
CCOc1ccc2nc3cc(N)ccc3c(N)c2c1,Potency,[1],inactive
same,Potency,[3],inactive
NC(N)=NS(=O)(=O)c1ccc(N)cc1,Potency,[1],inactive
same,Potency,[3],inactive
CN(C)CCOc1ccc(/C(=C(/CCCl)c2ccccc2)c2ccccc2)cc1,Potency,[1],inactive
same,Potency,[3],inactive
CCN(CC)CC#CCOC(=O)C(O)(c1ccccc1)C1CCCCC1 (stereo not given),Potency,[1],inactive
same,Potency,[3],inactive
CC(C)(C)CC(C)(C)c1ccc(OCCOCC[N+](C)(C)Cc2ccccc2)cc1,Potency,[1],inactive
same,Potency,[3],inactive
Cc1ccc(Nc2nccc(N(C)c3ccc4c(C)n(C)nc4c3)n2)cc1S(N)(=O)=O,Potency,[1],inactive
same,Potency,[3],inactive
CNCCCCOc1ccccc1Cc1ccccc1,Potency,[3],inactive
same,Potency,[4],inactive
CC(=O)N1CCN(c2ccc(OC[C@H]3CO[C@](Cn4ccnc4)(c4ccc(Cl)cc4Cl)O3)cc2)CC1,Potency,[2],7.94 µM (active)
CN1CCN(C(c2ccccc2)c2ccc(Cl)cc2)CC1 (stereo not given),Potency,[1],inactive
same,Potency,[3],inactive
same,Potency,[4],inactive
N#Cc1ccc2c(c1)N(CCCN1CCC(O)CC1)c1ccccc1S2,Potency,[1],inactive
same,Potency,[3],inactive
same,Potency,[4],inactive
same,Potency,[5],11.2 µM (active)
Cc1cc(C(C#N)c2ccc(Cl)cc2)c(Cl)cc1NC(=O)c1cc(I)cc(I)c1O (stereo not given),Potency,[2],20 µM (active)
Nc1ncn([C@H]2C[C@H](O)[C@@H](CO)O2)c(=O)n1,Potency,[1],inactive
same,Potency,[3],inactive
CC(=O)O[C@]1(C(C)=O)CC[C@H]2[C@@H]3C[C@H](C)C4=CC(=O)CC[C@]4(C)[C@H]3CC[C@@]21C,Potency,[1],inactive
same,Potency,[3],inactive
